Drawing on PubChem BioAssay AID492956 (The Scripps Research Institute Molecular Screening Center, 2010), this text covers inhibition for 56 molecules.

Screen size: about 340,000 compounds; about 3,300 (0.97%) were called active. This is one part of a sample in which actives are shown more often than they occur. Values without a mark were called inactive.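 How the source made its calls: active means inhibition above the mean over all tested compounds plus 3 SD (cut at about 30% in these data); inactive means the rest.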

This assay has as its target Platelet-activating factor acetylhydrolase 2, cytoplasmic (Homo sapiens) (UniProt Q99487). Put plainly: PAFAH2 enzyme inhibitors, primary screen, biochemical, fluorescence polarization, human (AID 492956).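 Further: inhibitors block probe labeling of enzyme so polarization drops; 0% = enzyme with DMSO and 100% = wells lacking PAFAH2 protein.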 To be noted: recombinant PAFAH2, FP-rhodamine activity probe, at 3.39 µM, hits give high values. (Fluorescence polarisation rises when a labelled molecule tumbles more slowly, as on binding a larger partner.)
Take `CC(=O)Nc1ccc(S(=O)(=O)NC(C)C(=O)OCC(=O)NC2CCCC2)cc1` (stereo unspecified): the inhibition (commonly the drop in the measured response relative to a control, in per cent) is -5.65%.
In the case of `COc1cc(/C=C/C(=O)OCC(=O)Nc2cccc(Oc3ccccc3)c2)ccc1O`, the inhibition is 64.5% (active).
For `Clc1ccccc1CSc1nnc(-c2ccco2)c(-c2ccco2)n1`, the inhibition was 62.2% (active).
`CC(C)NC(=O)NC(=O)COC(=O)c1ccc(NC(=O)CC#N)cc1`: the inhibition is 14.3%.
On to `CCN(C(=O)CSc1nnnn1-c1ccc(OC)cc1)C1CCS(=O)(=O)C1` (stereo unspecified), for which the inhibition was 4.1%.
With `CC1=C(C(=O)OC2CCCCC2)C(c2ccccc2F)NC(=O)N1` (stereo unspecified) the figure was -4.88%.
For the molecule `O=C1N(c2ccccc2)C(=Nc2ccccc2)SC12CC2`, the inhibition was -1.71%.
With `CN=C(Nc1cccc(S(=O)(=O)N2CCOCC2)c1)c1ccccc1`, the inhibition was 0.65%.
On to `COc1ccc(NS(=O)(=O)c2cc(NC(=O)C3CCCCC3)ccc2N2CCOCC2)cc1`, for which the inhibition was 0.82%.
With `COc1ccc(S(=O)(=O)N2CN(CCc3ccc(OC)c(OC)c3)c3nc4ccccc4nc32)cc1`, the inhibition was 8.38%.
`O=[N+]([O-])c1cc(Cl)cc(/C=N/NC(=S)Nc2cc(S(=O)(=O)N3CCOCC3)ccc2Cl)c1O`: the inhibition was 85.2% (active).
Turning to `COC(=O)c1cc(C(=O)OCC(=O)Nc2cc(C)on2)cc([N+](=O)[O-])c1`, the inhibition was -6.33%.
The same measure for `Cc1c(CN2CCC(CO)(CCOc3ccccc3)CC2)[nH]c2ccc(Cl)cc12`: -1.75%; for `O=S(=O)(NCc1ccccc1Br)c1ccccc1Br`: 3.56%; for `CC(Nc1ccc([N+](=O)[O-])cc1[N+](=O)[O-])c1ccccc1` (stereo unspecified): 4.73%.
As to `O=C(/C=C/c1ccccc1[N+](=O)[O-])OCC(=O)N1CCCC1`, the inhibition was 7.52%.
With `CCC(C)N1C(=S)SC(C)(C)C1N(O)C(=O)NC1CCCCC1` (stereo unspecified) the figure was 0.18%.
With `CCOc1ccc2nc(/N=C/c3nc(-c4ccccc4)oc3O)sc2c1` the figure was 2.86%; with `O=C(OCCN1C(=O)c2ccccc2C1=O)[C@@H]1CC(O)CN1S(=O)(=O)c1ccccc1[N+](=O)[O-]` (stereo partly specified), 3.85%; with `O=c1ccc2cc(S(=O)(=O)Nc3ccccc3F)ccc2o1`, 0.74%.
Regarding `O=C(OCC(=O)N1CCCCCC1)c1ccc(Br)c(S(=O)(=O)N2CCOCC2)c1`, the inhibition is 8.68%.
The same measure for `O=C(COC(=O)CCOc1ccccc1)Nc1cc(S(=O)(=O)N2CCCCC2)ccc1Cl`: -0.76%; for `COc1ccccc1CNC(=O)COC(=O)CNS(=O)(=O)c1ccc(NC(C)=O)cc1`: -2.61%; for `COc1ccc(C(=O)OCC(=O)Nc2ccc3[nH]c(=O)[nH]c3c2)c(OC)c1OC`: 2.25%.
For the molecule `COC(=O)CNc1nc(Cl)nc(N2CCC(C)CC2)n1`, the inhibition was -3.76%.
The same measure for `O=C(COc1ccccc1)Nc1ccc(F)cc1`: -4.21%.
On to `O=C(COC(=O)c1ccc2c(c1)OCCO2)NCc1ccccc1Cl`, for which the inhibition is 85.4% (active).
The same measure for `CCC(C)c1ccc(NC(=S)N2CCCC2)cc1` (stereo unspecified): -2.78%; for `Cc1ccc(Cc2nnc(SCC(=O)Nc3ccccc3C)[nH]c2=O)cc1`: 6.57%.
Regarding `O=C(COC(=O)c1cccc(Cl)c1)NC(=O)NCc1ccccc1`, the inhibition was 1.23%.
Consider `CCOC(=O)c1c(C)[nH]c2c1-c1ccccc1C(=O)C2=O`, for which the inhibition is 53.9% (active).
Regarding `O=C(NCCNc1ccc([N+](=O)[O-])cc1)c1cccc2c(Br)cccc12`, the inhibition was 2.72%.
Consider `Cc1ccc2c(=O)oc(N(C)C)nc2c1`, for which the inhibition was 33% (active).
With `COc1cc(OC)c2c(-c3cccc(-c4cccc(N)c4)c3)cc(=O)oc2c1`, the inhibition is 4.97%.
The same measure for `O=C1NN(c2ccccc2)C(=O)/C1=C/c1ccc(-c2cccc(C(=O)O)c2)o1`: 24.1%; for `O=C(COC(=O)/C=C/c1cccc(Cl)c1)NCCc1ccccc1`: 20.5%.
Take `CCc1cccc(C)c1NC(=O)COC(=O)CC1CCCC1`: the inhibition was 68.3% (active).
With `Cc1ccc(/C=C/C(=O)O)cc1S(=O)(=O)N1CCC(Cc2ccccc2)CC1` the figure was 2.39%; with `Cc1cnc(NC(=O)CSc2c(Cl)cccc2Cl)s1`, 38.4% (active).
Regarding `CN(C)[C@@H]1C(=O)C(C(N)=O)=C(O)[C@@]2(O)C(=O)C3=C(O)c4c(O)ccc(Cl)c4[C@@H](O)[C@H]3C[C@@H]12`, the inhibition was 1.11%.
With `O=C(COC(=O)[C@H](Cc1ccccc1)NC(=O)c1cccs1)Nc1cc(F)ccc1F` the figure was 4.42%; with `Cc1ccc(OCC(=O)Nc2ccccc2Sc2ccc(Cl)cc2)c([N+](=O)[O-])n1`, 0.47%; with `O=C(NCc1ccc(F)cc1)C(c1ccccc1)N(C(=O)c1csnn1)C1CC1` (stereo unspecified), 2.95%.
With `O=C(ON=C1CCN(S(=O)(=O)c2ccccc2)CC1)c1ccc(Cl)cc1` the figure was 86.6% (active); with `Cc1cc(C(=O)N2CCN(c3ccccn3)CC2)c(C)o1`, -1.14%; with `COc1cc(CCC(=O)OCC(=O)Nc2cccc(S(N)(=O)=O)c2)cc(OC)c1OC`, 8.16%.
For the molecule `COc1ccc(S(=O)(=O)N2CCOCC2)cc1NC(=O)Cc1c(F)cccc1Cl`, the inhibition is 43.5% (active).
With `C=CCNC(=O)c1sc(SC)cc1-c1ccc(Cl)cc1` the figure was 2.46%; with `Cc1cc(C)n(CCNCc2c(C(=O)N3C[C@@H](C)O[C@@H](C)C3)nc3ccc(Cl)cn23)n1`, 0.53%.
On to `CSc1ccc(-c2c(C#N)c(N)nc3c2c(C)nn3-c2ccccc2)cc1`, for which the inhibition is -18.9%.
The same measure for `O=C(NCc1cccnc1)c1cccnc1Sc1ccc(Cl)cc1`: 2.4%; for `COc1ccc(S(=O)(=O)N2CCOCC2)cc1NC(=O)c1ccc(OCC(C)C)c(OC)c1`: 4.28%.
Take `O=[N+]([O-])c1cccc(/C([O-])=C(/C(=S)Nc2ccccc2F)[n+]2ccccc2)c1`: the inhibition is -4.94%.
Consider `CC(C)(C)c1ccccc1NC(=O)CN1C(=O)NC2(CCCC2)C1=O`, for which the inhibition is -2.59%.
Take `Nc1ccc(C(=O)OCC(=O)NC2CCS(=O)(=O)C2)cc1[N+](=O)[O-]` (stereo unspecified): the inhibition was 0.87%.
Take `C/C(=N/Nc1nc(-c2ccccc2)c(CC(=O)O)s1)c1ccccc1`: the inhibition is 0.51%.
